According to PubChem BioAssay:
A number with no mark means an inactive call. The source made the active and inactive calls.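 The calls were made as follows, unless noted: active = mean inhibition above 46.68%, the untreated control wells mean plus 3 SD; inactive = the rest.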

Experiments:
[1] = biological target: Nuclear receptor coactivator 1 (Homo sapiens) (UniProt Q15788); assay: SRC1 coactivator transcriptional activity inhibitors, confirmation, cell-based, luminescence, quadruplicate (AID 588820); conditions: HEK293 GAL4-SRC1 luciferase reporter, at 3.6 µM, stronger effect = higher value;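 also: 0% = DMSO wells and 100% = gossypol 36 µM treated wells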
Chain of Nuclear receptor coactivator 1 (Homo sapiens) (Q15788 whole entry, looked up, the tested form may be a part): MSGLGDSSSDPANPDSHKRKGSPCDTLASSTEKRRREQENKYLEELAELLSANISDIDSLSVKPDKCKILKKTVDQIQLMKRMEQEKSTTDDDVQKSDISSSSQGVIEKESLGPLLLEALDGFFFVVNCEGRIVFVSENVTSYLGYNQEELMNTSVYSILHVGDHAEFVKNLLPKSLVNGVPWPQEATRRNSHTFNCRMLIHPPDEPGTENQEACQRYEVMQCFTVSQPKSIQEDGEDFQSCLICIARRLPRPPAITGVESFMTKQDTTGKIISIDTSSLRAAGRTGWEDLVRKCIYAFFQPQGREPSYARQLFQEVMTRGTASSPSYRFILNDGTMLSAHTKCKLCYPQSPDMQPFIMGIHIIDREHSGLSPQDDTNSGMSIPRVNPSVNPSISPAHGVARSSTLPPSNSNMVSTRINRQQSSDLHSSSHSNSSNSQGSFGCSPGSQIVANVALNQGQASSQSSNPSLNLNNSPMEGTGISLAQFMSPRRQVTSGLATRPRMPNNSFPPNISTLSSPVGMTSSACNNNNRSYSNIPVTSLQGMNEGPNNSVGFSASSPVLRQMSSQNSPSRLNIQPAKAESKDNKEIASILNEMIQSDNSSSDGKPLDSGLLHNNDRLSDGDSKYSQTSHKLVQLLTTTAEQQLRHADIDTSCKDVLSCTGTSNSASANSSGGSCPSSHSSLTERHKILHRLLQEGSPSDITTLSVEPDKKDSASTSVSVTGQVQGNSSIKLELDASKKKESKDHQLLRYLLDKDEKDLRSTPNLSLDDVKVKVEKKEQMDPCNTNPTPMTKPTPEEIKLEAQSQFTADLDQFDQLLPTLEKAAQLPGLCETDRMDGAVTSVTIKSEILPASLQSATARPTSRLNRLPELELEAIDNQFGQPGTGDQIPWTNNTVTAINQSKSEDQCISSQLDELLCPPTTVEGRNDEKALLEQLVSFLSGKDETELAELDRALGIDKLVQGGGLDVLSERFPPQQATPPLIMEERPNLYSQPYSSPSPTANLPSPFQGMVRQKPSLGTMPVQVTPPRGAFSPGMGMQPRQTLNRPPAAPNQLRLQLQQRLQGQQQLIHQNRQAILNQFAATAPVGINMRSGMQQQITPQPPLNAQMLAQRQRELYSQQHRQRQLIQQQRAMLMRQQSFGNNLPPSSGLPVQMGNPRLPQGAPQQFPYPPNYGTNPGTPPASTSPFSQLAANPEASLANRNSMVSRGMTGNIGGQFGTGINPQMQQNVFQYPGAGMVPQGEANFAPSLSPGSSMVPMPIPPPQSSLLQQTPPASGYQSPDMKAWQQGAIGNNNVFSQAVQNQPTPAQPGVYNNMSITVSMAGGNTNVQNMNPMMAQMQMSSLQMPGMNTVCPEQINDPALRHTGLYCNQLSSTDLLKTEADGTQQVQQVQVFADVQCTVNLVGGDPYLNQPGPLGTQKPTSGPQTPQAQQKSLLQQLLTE

[2] = VP16 transactivation inhibitors, counter-screen for SRC1 inhibitor project, cell-based, luminescence, high throughput (AID 588824; in the data active = inhibition above about 25%); conditions: cell-based VP16 transactivation luciferase luminescence; at 3.6 µM; stronger effect = higher value

| Compound | inhibition [1] | inhibition [2] |
| --- | --- | --- |
| CCCCc1ccc(NC(=O)Nc2c(C)n(C)n(-c3ccccc3)c2=O)cc1 | -11% | 7.24% |
| COc1ccc(NS(=O)(=O)c2cc(NC(=O)CC(C)(C)C)ccc2N2CCCC2)cc1 | -10.7% | -1.18% |
| COc1cccc(CNc2nc3cc(-c4ccsc4)sc3c(=O)n2C)c1OC | -0.05% | 25.6% (active) |
| COc1ccc(-n2c(SC(C)C(=O)Nc3ncc(Cl)cc3Cl)nc3ccccc32)cc1 (configuration not stated) | 35.4% | 79.4% (active) |
| CN1C(=O)[C@H](Cc2ccc([N+](=O)[O-])cc2)NC1=S | 27.2% | 26.4% (active) |
| Cc1cc(C(=O)OCC(=O)N2CC(C)OC(C)C2)c(C)n1-c1ccccc1 (configuration not stated) | -17% | -1.93% |
| CCN(CC)S(=O)(=O)c1cc(NC(=O)C2CCN(c3ncnc4sc(C)c(C)c34)CC2)ccc1Cl | 3.49% | 34.4% (active) |
| CCN(CC(=O)Nc1ccccc1C(F)(F)F)C(=O)c1ccc2[nH]c3c(c2c1)CC(C)CC3 (configuration not stated) | -11.7% | -8.04% |
| Cc1csc(-c2cc(C(=O)NCc3cc(C(F)(F)F)cc(C(F)(F)F)c3)n[nH]2)c1 | 20.5% | 47.2% (active) |
| CCc1ccc(NC(=O)c2ccc(F)c(S(=O)(=O)N(CC)c3ccccc3)c2)cc1 | 3.58% | 13.5% |
| CCc1nc2c(OCc3c(C)noc3C)cccn2c1N(C=O)Cc1ccccc1 | -4.23% | -5.1% |
| COC(=O)C(C)NC(=O)C12CC3CC(C1)CC(c1ccc(C)cc1)(C3)C2 (configuration not stated) | -5.33% | 4.73% |
| O=C(C[C@H]1C[C@H](C(=O)N2CCOCC2)[C@@]2(CCC3CCCC3)c3[nH]c4ccc(Cl)cc4c3CCN2C1=O)NCCCn1ccnc1 | -4.01% | 2.48% |
| C=C1CCC[C@]2(C)C[C@H]3OC(=O)C(CN4CC(C)OC(C)C4)[C@H]3C[C@@H]12 (some centres not stated) | -0.94% | 2.96% |
| COC(=O)c1ccsc1NC(=O)CN1CCN(c2ncccn2)CC1 | -31.8% | -17.6% |
| CCOC(=O)c1c(CN(CC)CC)n(C)c2cc(Br)c(O)cc12 | 6.72% | 2.67% |

| Compound | inhibition [1] | inhibition [2] |
| --- | --- | --- |
| Cc1c(/C(O)=C2\C(=O)C(=O)N(CCCN(C)C)C2c2ccccc2)cnn1-c1ccccc1 (configuration not stated) | 6.48% | -4.83% |
| CCOc1ccc(CCNC(=O)CSCc2ccc(C)cc2)cc1OCC | -18.5% | -1.5% |
| COc1ccc(CN2CCN(C(=O)c3cc(-c4cccnc4)nc4ccc(Cl)cc34)CC2)c(OC)c1OC | -29.8% | -6.25% |
| Cc1ccc(S(=O)(=O)NCCC2=CCCCC2)cc1 | -5.59% | 7% |
| Cc1c(C(=O)NCC2COc3ccccc3O2)oc2ccc(S(=O)(=O)N3CCOCC3)cc12 (configuration not stated) | -7.47% | 15.8% |
| C=C1C(=O)O[C@@]23[C@H]1CC[C@@H](C)[C@@H]2CC[C@@]1(C)O[C@@H]31 | 1.63% | 7.69% |
| Cc1[nH]nc2ncc(C(=O)c3cc(F)ccc3O)cc12 | 18.4% | 16.1% |
| COc1ccc(CNC(=O)c2cccc(S(=O)(=O)N3CCCCC3)c2)cc1OC | -20.1% | 30.6% (active) |
| COc1ccccc1CNC(=O)Cn1nnnc1CN(C)C(C)C | -0.61% | 9.79% |
| Cc1ccc(Oc2ccccc2NC(=O)CSCC(=O)Nc2cc(C)on2)cc1 | 1.59% | 16.1% |
| CCn1cc(C(=O)NCC(OC)OC)c(=O)c2cc(S(=O)(=O)N(C)C3CCCCC3)ccc21 | 11.4% | 19.8% |
| COc1ccccc1OCCn1c(C)c(C=O)c2ccccc21 | 10.8% | 8.95% |
| CCN(CC)CCNC(=O)CCN1N=C(c2ccccc2)CCC1=O | -4.6% | -9.8% |
| Cc1ccc(NNC(=O)C(=O)N2CCCCC2)cc1 | -16.9% | 11.6% |
| CCCCCN(C(=O)CCC(=O)OCC(=O)N(CC#N)c1ccccc1)c1c(N)n(CCCC)c(=O)[nH]c1=O | -5.77% | 1.44% |
